Screening results: PubChem BioAssay, National Center for Advancing Translational Sciences (NCATS)
Only some compounds are listed: those with a hit (about 19% of all), similar ones and a draw of the others.
TDP1 cell noCPT: qHTS for Inhibitors of human tyrosyl-DNA phosphodiesterase 1 (TDP1): qHTS in cells in absence of CPT. actives 15% (n = 420,000). DT40 Tdp1-/- hTDP1 cells, no CPT, ATP luminescence, 48 h. Potency, µM (series often up to 46.2 µM), for the others: at the top dose activity change, negative = growth inhibition, actives largely listed as inhibitors; further: nearly all actives have a fitted effect of over 55% in size
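Chicken DT40 Tdp1-/- cells stably complemented with human TDP1 were seeded at 400 cells/well with DMSO in place of 20 nM camptothecin. After compound pinning, cells grew at least 48 hr at 37 °C; viability read by CellTiter-Glo luminescence.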
DT40 TDP1 CPT: growth inhibition of DT40 Tdp1-/-;hTDP1 cells with camptothecin (screen for TDP1 inhibitors); chicken DT40 Tdp1-/-;hTDP1 cells + 20 nM CPT, ATP luminescence, 48 h; Potency, µM (doses to about 46.2 µM), for inactives: at the highest dose activity change, negative = growth inhibition, most hits filed as inhibitors; actives 12% (n = 420,000); further: nearly all actives have a fitted effect of over 55% in size
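Chicken DT40 Tdp1-/- cells complemented with human TDP1, 400 cells/well, exposed to compounds plus 20 nM camptothecin for at least 48 h at 37 C; viability read as ATP content by CellTiter-Glo luminescence.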
Gal4-VP16 FLuc: Gal4-VP16 reporter inhibition counter-screen; Drosophila S2 Gal4-VP16 UAS-luciferase, luminescence, 20 h; Potency, µM (top dose mostly 53.6 µM), for the others: top-dose activity, negative = inhibition, most hits filed as inhibitors; actives 3.5% (n = 310,000); AID 2546;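 further: Gal4-VP16 expression switched on by copper sulfate through the metallothionein promoter; nearly all actives have a fitted effect of over 50% in size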
RORgamma inh: inhibitors of mouse ROR gamma transcriptional activity; Drosophila S2 Gal4-RORgamma UAS-luciferase reporter, 20 h; Potency, µM (highest dose often 53.6 µM), without a hit: top-dose activity change, negative = inhibition, most hits filed as inhibitors; actives 5.4% (n = 310,000); AID 2551; further: nearly all actives have a fitted effect of over 60% in size
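Luminescence from a UAS-regulated Photinus luciferase reporter in stably transfected Drosophila Schneider cells is measured; decreased signal marks ROR gamma inhibition. Fusion expression is induced by 700 uM copper sulfate for 20 hr.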
TDP1 block: blocks human tyrosyl-DNA phosphodiesterase 1; recombinant TDP1, AlphaScreen DNA substrate cleavage; Potency, µM (series often up to 130 µM), without a hit: at the top dose activity change, negative = inhibition, usual class: inhibitors; actives 0.28% (n = 350,000); further: nearly all actives have a fitted effect of over 40% in size
Target sequence (Q9NUW8 whole entry, looked up): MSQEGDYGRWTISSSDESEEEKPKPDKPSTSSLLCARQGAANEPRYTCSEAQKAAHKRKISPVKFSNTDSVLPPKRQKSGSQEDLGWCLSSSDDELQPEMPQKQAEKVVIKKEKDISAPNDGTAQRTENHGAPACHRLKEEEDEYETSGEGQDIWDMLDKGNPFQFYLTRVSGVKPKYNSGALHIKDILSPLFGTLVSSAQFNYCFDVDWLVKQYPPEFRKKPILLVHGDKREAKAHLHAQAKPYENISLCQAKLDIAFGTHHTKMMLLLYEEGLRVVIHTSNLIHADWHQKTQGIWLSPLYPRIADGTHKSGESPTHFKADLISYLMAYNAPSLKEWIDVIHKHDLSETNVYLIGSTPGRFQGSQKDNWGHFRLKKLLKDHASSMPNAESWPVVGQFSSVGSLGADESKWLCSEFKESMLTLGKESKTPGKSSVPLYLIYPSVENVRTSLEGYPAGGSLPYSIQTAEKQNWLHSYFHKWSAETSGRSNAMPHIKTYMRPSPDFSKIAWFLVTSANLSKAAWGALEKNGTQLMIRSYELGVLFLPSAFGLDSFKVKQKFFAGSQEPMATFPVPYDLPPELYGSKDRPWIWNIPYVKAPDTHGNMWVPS
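Signal: AlphaScreen proximity between streptavidin donor and anti-FITC acceptor beads on intact substrate. Reaction: Tdp1 1 nM, substrate 15 nM final, 5 min RT after 15 min compound preincubation.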
* hit, by the source's call; ? = inconclusive; · = no result shown; [ ] = dose if it differs, or a comment. The call rests on the fitted dose curve; in most records, active means well fitted curve in the direction sought with a large enough effect; inconclusive means small, poorly fitted or top-dose-only effect, or another doubt; inactive means no such curve, though single readings can be large; an effect the other way counts as inactive or inconclusive. On the % scale 0 is the no-effect control and ±100 the full control effect; potency means the concentration at half of the fitted maximal effect.

SMILES | TDP1 cell noCPT | DT40 TDP1 CPT | Gal4-VP16 FLuc | RORgamma inh | TDP1 block
COc1ccc(NC(=O)C(CCSC)NC(N)=O)cc1Cl (stereo not given) | -22.9% | 3.0% | 2.8% | 7.2% | -7.7%
CCc1ccc(OCC(O)CN2CCN(c3ccccn3)CC2)cc1 (stereo not given) | 12.7% | -28.4% | 6.0% | 2.9% | ·
N/C(Cc1nc(-c2ccc(F)cc2)cs1)=N\O | -11.0% | -14.8% | -3.4% | -22.7% | 1.3%
CCOc1cc(C(=O)Nc2ccc3nc(N4CCN(C)CC4)cc(C)c3c2)cc(OCC)c1OCC | 4.61µM* | 18.4µM* | · | · | 11.8%
CCCc1nc2ccc(Cl)cn2c1Cc1cccc(Cl)c1 | 8.2µM* | 10.3µM* | · | · | ·
CCCN1CCN(C(=O)c2cnn(-c3ncc4c(n3)-c3ccccc3CCC4)c2COC)CC1 | -17.5% | 14.6%[9.04 µM] | · | · | ·
COc1ccc(C(C(=O)NC(C)(C)C)N(C(=O)CCC(=O)Nc2cc(C)on2)c2cccc(C)c2C)cc1 (stereo not given) | ? | -3.1% | 1.9% | 42.2% | -19.3%
O=C(CCl)N1CCN(S(=O)(=O)c2ccc3c(c2)CCC3)CC1 | 0.651µM* | 2.31µM* | · | · | 1.0%
COc1ccc(C(=O)Nc2ccc(NC(=O)c3ccco3)cc2)cc1 | -15.5% | -10.0% | 11.8% | -17.1% | -5.8%
Cc1nn(C)c(C)c1N1C(=O)c2cccc3c(Br)ccc(c23)C1=O | 20.6µM* | 18.4µM* | -31.5% | ? | 5.5%
CCOc1ccccc1CN1CCCC(C(=O)c2ccc(OC)c(OC)c2)C1 (stereo not given) | ? | ? | -0.2% | -19.0% | ·
CCCCNc1oc(-c2ccc(COc3ccc(OC)cc3)o2)nc1C#N | -12.7% | -2.3% | · | · | 3.6%
Cc1cc(-c2ccc(S(=O)(=O)Nc3ccc(Cl)cc3C)cc2)on1 | 3.26µM* | 4.61µM* | · | · | 2.8%
Cc1ccnc2nc(C(=O)OCC(=O)N(C)C3CCCCC3)nn12 | 2.2% | -3.8% | · | · | ·
COc1ccc(N2C(=O)Cc3cc(OC)c(OC)cc3C2c2ccc(F)cc2)cc1 (stereo not given) | ? | 23.1µM* | · | · | 9.8%
c1ccc2c(Nc3ccc(N4CCOCC4)cc3)nc(N3CCOCC3)nc2c1 | 20.6µM* | ? | 0.4% | ? | ·
CC1(C)CC2CC(C)(CN2S(=O)(=O)c2ccc(C(=O)Nc3ccc(Cl)c(S(=O)(=O)N4CCOCC4)c3)cc2)C1 (stereo not given) | 3.66µM* | 3.26µM* | 12.6µM* | ? | 3.9%
CCN1C(=O)C(Cc2nc3ccccc3c(=O)n2-c2cccc(C)c2)c2ccccc21 (stereo not given) | ? | ? | · | · | 7.0%
COCCOC(=O)C1=C(C)NC2=C(C(=O)CC(C)(C)C2)C1c1ccc2c(c1)OCO2 (stereo not given) | -8.2% | 5.4% | -2.9% | -2.3% | 7.4%
CCCN1C(=O)C(Cc2nc3ccccc3c(=O)n2-c2ccc(OC)cc2)c2cc(C)ccc21 (stereo not given) | 4.11µM* | 9.2µM* | · | · | 4.7%
CCOC(=O)c1ccc(NC(=O)CN(c2ccc(C)cc2)S(=O)(=O)c2c(C)n[nH]c2C)cc1 | ? | ? | 0.3% | ? | -2.0%
CCn1c(SCC(=O)Nc2ccccc2Cl)nnc1C1CC1 | 4.0% | 15.3% | -1.6% | -20.5% | -15.9%
CCOc1ncccc1C(=O)NCc1ccc(C)cc1 | -22.4% | 0.9% | -1.7% | -0.1% | 2.6%
COc1ccc(/C=C/C(=O)c2cc(C(=O)/C=C/c3ccc(OC)cc3)c(O)cc2O)cc1 | 11.2µM* | ? | · | · | ·
COc1cc(/C=N/NC(=S)NCCN2CCOCC2)cc(OC)c1O | 3.6% | 27.2% | ? | ? | -2.8%
SMILES | TDP1 cell noCPT | DT40 TDP1 CPT | Gal4-VP16 FLuc | RORgamma inh | TDP1 block
CCOc1ccc(-c2cn3c(n2)sc2cc(C(=O)NC4CCCc5ccccc54)ccc23)cc1 (stereo not given) | 5.17µM* | 11.6µM* | · | · | 0.0%
CSc1ccc(CN(C)C(=O)c2cc(S(=O)(=O)NCc3ccccc3)ccc2C)cc1 | 20.6µM* | ? | · | · | ·
CCOC(=O)N1CCN(S(=O)(=O)c2ccc(C)c(C)c2)CC1 | ? | ? | 1.3% | -15.7% | 2.1%
Cc1ccc(COc2coc(CN3CCN(C(=O)c4ccco4)CC3)cc2=O)cc1 | -5.6% | -1.9% | · | · | -0.4%
S=c1[nH]nc(-c2ccco2)n1/N=C/C=C/c1ccco1 | ? | -17.5% | 10µM* | 7.08µM* | -4.7%
CCc1ccc(-c2nc(CN3CCC(C(=O)N4CCN(c5ccccn5)CC4)CC3)c(C)o2)cc1 | 18.4µM* | 23.1µM* | 13.9% | 18.9% | 1.0%
Cc1cc(C)c(OCC(=O)N(Cc2ccc(N(C)C)cc2)Cc2ccco2)c(C)c1 | 7.31µM* | 11.6µM* | · | · | 13.5%
O=C(O/N=C1\CCS(=O)(=O)c2sccc21)c1ccccc1 | -3.4% | -0.8% | -2.3% | 17.2% | -8.6%
COc1ccc(NC(=S)NCc2ccc3c(c2)OCO3)cc1 | ? | 4.6% | ? | 12.6µM* | 3.7%
O=C(NCC1COc2ccccc2O1)c1c[nH]c2ccc(S(=O)(=O)N3CCOCC3)cc2c1=O (stereo not given) | 13µM* | 11.6µM* | 1.6% | 36.9% | 5.2%
Cc1c(C(=O)O)sc2nc(/C=C/c3ccccc3OC(F)F)[nH]c(=O)c12 | -5.0% | -6.6% | 5.1% | 19.4% | 70.8µM*
COCCNC(=O)CSc1nc2cc3c(cc2c(=O)n1CCCCCC(=O)NCc1ccc(OC)cc1)OCO3 | -0.9% | -0.4% | · | · | 2.5%
O=C(O)CCc1ccc(-c2cccs2)o1 | -1.9% | ? | ? | 11.2µM* | 15.8µM*
Oc1ccccc1C1C=C(c2ccc3c(c2)OCO3)NC(c2ccc(Br)cc2)N1 (stereo not given) | 11.2µM* | 11.2µM* | · | · | 1.9%
